Screens from PubChem.
Compounds with a hit are over-represented: about 22% of the library has one in this group of screens.
Measles CPE – compounds protecting cells from measles virus cytopathic effect, primary screen, measles RdRp inhibitor project, single point, MLSMR library, absorbance; Measles virus-infected cells, CPE protection; protection (pct of control), % at 4 µM; 140,000 tested, 1.5% active; in the data active means protection mostly above about 24%, no sharp cut-off; inactive means mostly below about 26%
CYP2C19 act – human CYP2C19 activators, primary screen, biochemical, luminescence. 96,000 tested, under 10 active. recombinant CYP2C19, luciferin-H EGE luminescence; stronger effect = higher value; 0 = fully inhibited enzyme, 1 = untreated enzyme. activation factor at 5 µM;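 active means activation factor of at least 2 at 5 µM in the primary screen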
Target sequence (P33261 whole entry, looked up): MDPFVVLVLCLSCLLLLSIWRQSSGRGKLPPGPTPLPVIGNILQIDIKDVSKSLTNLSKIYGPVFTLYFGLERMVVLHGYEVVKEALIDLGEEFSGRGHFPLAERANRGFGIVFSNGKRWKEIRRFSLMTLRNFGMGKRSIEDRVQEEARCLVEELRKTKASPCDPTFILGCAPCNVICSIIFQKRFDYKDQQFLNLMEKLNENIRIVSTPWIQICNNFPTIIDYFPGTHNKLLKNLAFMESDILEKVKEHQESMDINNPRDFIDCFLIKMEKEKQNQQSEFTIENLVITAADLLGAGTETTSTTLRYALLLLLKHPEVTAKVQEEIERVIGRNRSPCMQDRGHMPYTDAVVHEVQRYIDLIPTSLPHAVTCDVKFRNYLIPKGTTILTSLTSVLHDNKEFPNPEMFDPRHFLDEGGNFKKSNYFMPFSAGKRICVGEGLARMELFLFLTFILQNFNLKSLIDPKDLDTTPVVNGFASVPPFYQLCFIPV
CYP2C9 inh – blockers of cytochrome P450 2C9 activity – biochemical, luminescence, ADME assay, primary screen; CYP2C9 Supersomes, luciferin-H conversion; inhibition, % at 5 µM; 96,000 tested, 20% active; AID 777, 2007;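 active means blocking of liver enzyme CYP2C9 beyond about 50% at 5 µM, limit read from the data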
CYP2C19 inhib – blockers of cytochrome P450 2C19 activity – biochemical, luminescence, ADME assay, primary screen; AID 778, 2007; 96,000 tested, 21% active; CYP2C19 Supersomes, luciferin-H EGE luminescence, 30 min; inhibition, % at 5 µM; P33261;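 active means CYP2C19 inhibition above a set limit at 5 µM in the primary screen, cut at about 50% in these data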
CYP2C9 activ – human CYP2C9 activators, primary screen, biochemical, luminescence; Cytochrome P450 2C9 (Homo sapiens), P11712; recombinant CYP2C9, luciferin-H conversion; stronger effect = higher value; factor 1 = untreated enzyme, 0 = blocked; activation factor at 5 µM; 96,000 tested, 1.4% active; AID 1024, 2008;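 active means activation factor of 2 or more for CYP2C9 at a 5 µM dose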
A number is an active result.

Screening Cc1cc(Nc2nc3ccccc3[nH]c2=O)n(-c2ccccc2)n1 returned Measles CPE inactive, CYP2C19 act inactive, CYP2C9 inh 64, CYP2C19 inhib inactive and CYP2C9 activ inactive.
CCOc1ccccc1N1CCN(C(=O)c2ccccc2)CC1 was read as Measles CPE inactive, CYP2C19 act inactive, CYP2C9 inh inactive, CYP2C19 inhib inactive and CYP2C9 activ inactive.
Screening COc1ccc(CCNC(=O)CCCn2c(SCC#N)nc3ccccc3c2=O)cc1OC returned Measles CPE inactive, CYP2C19 act inactive, CYP2C9 inh 65, CYP2C19 inhib inactive and CYP2C9 activ inactive.
`CCCc1[nH]c(=O)c(C#N)c2c1COC(C)(C)C2` gave Measles CPE inactive, CYP2C19 act inactive, CYP2C9 inh inactive, CYP2C19 inhib 66.1 and CYP2C9 activ inactive.
For CCN(CC)S(=O)(=O)c1cc(C(=O)Nc2ccncc2)ccc1Cl the results were Measles CPE inactive, CYP2C19 act inactive, CYP2C9 inh 100.4, CYP2C19 inhib 100.4 and CYP2C9 activ inactive.
COC(=O)NNC(=O)COc1ccc(Br)c(C)c1 was read as Measles CPE inactive, CYP2C19 act inactive, CYP2C9 inh inactive, CYP2C19 inhib inactive and CYP2C9 activ inactive.
`COc1cccc(C(=O)N(Cc2ccc3c(c2)OCO3)Cc2nc3ccccc3c(=O)[nH]2)c1` gave Measles CPE inactive, CYP2C19 act inactive, CYP2C9 inh 81, CYP2C19 inhib 74 and CYP2C9 activ inactive.
`COc1ccccc1NC(=O)Cn1nnc(-c2ccccc2NC(=O)c2cccs2)n1` gave Measles CPE inactive, CYP2C19 act inactive, CYP2C9 inh inactive, CYP2C19 inhib inactive and CYP2C9 activ inactive.
Screening O=C(O)c1ccc(CSc2nc(-c3ccccc3)cc(C(F)(F)F)n2)cc1 returned Measles CPE 34.
Screening COc1ccc2[nH]c(=O)c(CN(Cc3cccs3)Cc3nnnn3C(C)(C)C)cc2c1 returned Measles CPE inactive, CYP2C19 act inactive, CYP2C9 inh 87.8, CYP2C19 inhib 90.8 and CYP2C9 activ inactive.
For Cc1coc(C)c1C(=O)CC1(O)C(=O)N(CCc2ccccc2)c2ccccc21 (stereo not drawn) the results were Measles CPE inactive, CYP2C19 act inactive, CYP2C9 inh inactive, CYP2C19 inhib inactive and CYP2C9 activ inactive.
Cc1ccc(C(=O)NC(=S)Nc2ccccc2C(F)(F)F)c(C)c1 was read as Measles CPE inactive.
For COc1ccc(S(=O)(=O)N2CCN(C(=O)c3c(C)nn(-c4ccccc4)c3Cl)CC2)cc1 the results were Measles CPE inactive, CYP2C19 act inactive, CYP2C9 inh 90.5, CYP2C19 inhib 88.3 and CYP2C9 activ inactive.
For COc1nc(-c2ccccc2)ccc1-c1noc(COc2ccccc2)n1 the results were Measles CPE inactive, CYP2C19 act inactive, CYP2C9 inh inactive, CYP2C19 inhib inactive and CYP2C9 activ inactive.
For NC(=O)c1ccsc1NC(=O)COc1ccccc1 the results were Measles CPE inactive, CYP2C19 act inactive, CYP2C9 inh 65, CYP2C19 inhib inactive and CYP2C9 activ inactive.
Screening COc1ccccc1N(CC(=O)NCc1ccccc1)C(=O)CCC(=O)Nc1ccccn1 returned Measles CPE inactive.
COc1ccc(/C=C2\OC(=O)c3c(OC)cccc32)cc1OC was read as Measles CPE inactive, CYP2C19 act inactive, CYP2C9 inh inactive, CYP2C19 inhib inactive and CYP2C9 activ inactive.
Screening CCc1ccc(CCC(=O)Nc2ccc(C)cc2C)o1 returned Measles CPE inactive, CYP2C19 act inactive, CYP2C9 inh inactive, CYP2C19 inhib 79 and CYP2C9 activ inactive.
For C=CCOc1nc2c(c(=O)n(C)c(=O)n2C)n1Cc1c(Cl)cccc1Cl the results were Measles CPE inactive, CYP2C19 act inactive, CYP2C9 inh inactive, CYP2C19 inhib 62 and CYP2C9 activ inactive.
For CCOC(=O)c1c(NC(=O)CN2CCN(c3ccc(Cl)cc3)CC2)sc(C)c1C the results were Measles CPE inactive, CYP2C19 act inactive, CYP2C9 inh inactive, CYP2C19 inhib inactive and CYP2C9 activ inactive.
`COc1ccc(S(=O)(=O)N(CCc2ccccc2)CC(=O)N2CCOCC2)cc1` gave Measles CPE inactive, CYP2C19 act inactive, CYP2C9 inh inactive, CYP2C19 inhib inactive and CYP2C9 activ inactive.
`Cc1c(C=O)c(C=O)c(C)n1Cc1ccccc1` gave Measles CPE inactive, CYP2C19 act inactive, CYP2C9 inh inactive, CYP2C19 inhib 61.9 and CYP2C9 activ inactive.
Screening CCCc1nc(NC2CCCCC2)c(C#N)c2c1COC(C)(C)C2 returned Measles CPE inactive, CYP2C19 act inactive, CYP2C9 inh inactive, CYP2C19 inhib inactive and CYP2C9 activ inactive.
For CC(=O)Nc1cc2c(cc1NC(=O)Cn1nc(-c3ccc4c(c3)OCCO4)ccc1=O)OCCO2 the results were Measles CPE inactive, CYP2C19 act inactive, CYP2C9 inh inactive, CYP2C19 inhib 55 and CYP2C9 activ inactive.
Screening Cc1ccc(C)c2[nH]c(=O)c(C(c3nnnn3Cc3ccco3)N3CCc4ccccc4C3)cc12 (stereo not drawn) returned Measles CPE inactive, CYP2C19 act inactive, CYP2C9 inh 81, CYP2C19 inhib 95 and CYP2C9 activ inactive.
For COc1ccc(OC)c(/C=C(\NC(=O)c2ccccc2)C(=O)N/N=C/c2ccc(C)s2)c1 the results were Measles CPE 35, CYP2C19 act inactive, CYP2C9 inh inactive, CYP2C19 inhib inactive and CYP2C9 activ inactive.
For CCN(CC)c1nc(N2CCOCC2)c(C#N)c2c1CN(C)CC2 the results were Measles CPE inactive, CYP2C19 act inactive, CYP2C9 inh 56, CYP2C19 inhib inactive and CYP2C9 activ inactive.
`NC(=O)C1CCN(c2nc(-c3ccccc3)nc3ccccc23)CC1` gave Measles CPE inactive, CYP2C19 act inactive, CYP2C9 inh 53.7, CYP2C19 inhib inactive and CYP2C9 activ inactive.
Cc1cc(C)c(OCCN2C(=O)NC(C)(C)C2=O)c(Cl)c1 was read as Measles CPE inactive, CYP2C19 act inactive, CYP2C9 inh inactive, CYP2C19 inhib 96.2 and CYP2C9 activ inactive.
N#Cc1cc(-c2ccccc2)cn(Cc2c(Cl)cccc2Cl)c1=O was read as Measles CPE 53, CYP2C19 act inactive, CYP2C9 inh inactive, CYP2C19 inhib inactive and CYP2C9 activ inactive.
`O=C(Oc1cccnc1)c1cc(S(=O)(=O)N2CCOCC2)ccc1Cl` gave Measles CPE inactive, CYP2C19 act inactive, CYP2C9 inh inactive, CYP2C19 inhib inactive and CYP2C9 activ inactive.
For Cc1ccc(C)c(NC(=O)CNS(=O)(=O)c2ccccc2)c1 the results were Measles CPE inactive, CYP2C19 act inactive, CYP2C9 inh inactive, CYP2C19 inhib 79 and CYP2C9 activ 2.1.
`CSc1c2c(nc3ncnn13)CCC2` gave Measles CPE inactive.
`Cc1nc(NC(=O)CSc2ccccc2N)sc1C` gave Measles CPE inactive, CYP2C19 act inactive, CYP2C9 inh 76.3, CYP2C19 inhib inactive and CYP2C9 activ inactive.
Screening COc1ccccc1NC(=O)N(Cc1ccc2c(c1)OCO2)Cc1nc2ccccc2c(=O)[nH]1 returned Measles CPE inactive, CYP2C19 act inactive, CYP2C9 inh inactive, CYP2C19 inhib inactive and CYP2C9 activ inactive.
